Source: PubChem (National Center for Advancing Translational Sciences (NCATS))
GPT2 inhibitor: inhibitors of human GPT2 alanine aminotransferase; Recombinant GPT2, coupled pyruvate oxidase/HRP Amplex Red fluorescence; Potency, µM (doses to about 57.7 µM), inactives show top-dose activity change, negative = inhibition, usual class: inhibitors; hit rate 0.25% among 100,000; AID 1671188; further: nearly all actives have a fitted effect of over 60% in size
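Fluorescence read-out: pyruvate from GPT2 turnover coupled to pyruvate oxidase, HRP and Amplex Red (0.2mM ThPP, 0.2U/mL PO and HRP, 50uM Amplex final). Substrates 250uM a-KG, 2mM L-alanine; enzyme 10ng/uL; 30 min RT.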
HEK cytotox: cytotoxic compounds in HEK 293 cells; Potency, µM (doses to about 115 µM), inactives show top-dose activity change, negative = cytotoxicity, actives largely listed as inhibitors; HEK 293 viability, ATP luminescence (CellTiter-Glo), 48-72 h; AID 1345083; hit rate 6.6% among 94,000; further: nearly all actives have a fitted effect of over 60% in size
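HEK 293 cells seeded at 250 cells/well were exposed to compound for 48 or 72 hr at 37 degree Celsius. Viability taken as ATP content by CellTiter-Glo luminescence.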
FLuc inh: inhibitors of firefly (Photinus pyralis) luciferase | Potency, µM (titrated, usually from 115 µM), hits mostly inhibitors | AID 1347043 | hit rate 2.5% among 76,000 | purified P. pyralis luciferase, luminescence, biochemical; further: nearly all actives have a fitted effect of over 65% in size
Target sequence (P08659 whole entry, looked up): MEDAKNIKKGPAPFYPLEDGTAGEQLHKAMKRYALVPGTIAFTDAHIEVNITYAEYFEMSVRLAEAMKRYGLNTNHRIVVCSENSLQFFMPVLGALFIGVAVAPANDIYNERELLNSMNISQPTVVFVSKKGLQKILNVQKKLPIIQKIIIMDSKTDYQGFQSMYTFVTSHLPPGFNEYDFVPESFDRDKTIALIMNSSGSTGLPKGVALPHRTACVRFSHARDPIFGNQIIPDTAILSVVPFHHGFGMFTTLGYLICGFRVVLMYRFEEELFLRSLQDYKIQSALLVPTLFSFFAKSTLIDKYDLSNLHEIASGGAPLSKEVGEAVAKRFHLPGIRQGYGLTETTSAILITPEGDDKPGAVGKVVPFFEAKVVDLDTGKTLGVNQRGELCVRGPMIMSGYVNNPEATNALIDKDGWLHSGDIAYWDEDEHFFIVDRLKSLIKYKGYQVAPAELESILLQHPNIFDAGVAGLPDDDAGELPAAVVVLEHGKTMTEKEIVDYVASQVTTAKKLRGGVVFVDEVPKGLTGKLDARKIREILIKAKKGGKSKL
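FLuc 10nM, D-luciferin 10uM, ATP 10uM, Mg acetate 10mM, Tris acetate pH 7.5, Tween/BSA; cpd qHTS; enzyme added last; CCD luminescence.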
3T3 cytotox: NIH 3T3 cell cytotoxicity; NIH 3T3 viability, CellTiter-Glo ATP luminescence, 48-72 h; Potency, µM (highest dose often 96.7 µM), for inactives: at the top dose activity change, negative = cytotoxicity, hits mostly inhibitors; hit rate 4.3% among 94,000; further: nearly all actives have a fitted effect of over 55% in size
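Luminescent ATP readout (CellTiter-Glo, 10 min RT) after 48 or 72 hr compound exposure of NIH 3T3 cells seeded at 400 cells/well in 1536-well format; quantitative HTS.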
NPR1 antag: human Npr1 receptor antagonism; P16066; HEK293 hNpr1 GloSensor cGMP, ANP-stimulated luminescence; Potency, µM (highest dose often 46.3 µM), for the others: at the highest dose activity change, negative = inhibition, hits mostly inhibitors; hit rate 1.6% among 76,000; calls by dose curve; further: nearly all actives have a fitted effect of over 60% in size
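Compound pre-incubated 30 min at room temperature on GloSensor-loaded HEK293 cells stably carrying hNpr1 and the pGS-40F cGMP biosensor. Stimulation uses hNppA at 0.1 nM final; luminescence is taken at baseline and 20 min post-agonist.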
The depositor's hits bear a star; i = inactive; ? = inconclusive; · = not tested or not shown; [ ] = dose if it differs, or a comment. Hits are enriched below; roughly 10% of the tested compounds scored in any of these assays. Unless noted, the call rests on the fitted dose curve; in most records, active means well fitted curve in the direction sought with a large enough effect; inconclusive means small, poorly fitted or top-dose-only effect, or another doubt; inactive means no such curve, though single readings can be large; an effect the other way counts as inactive or inconclusive. On the % scale 0 is the no-effect control and ±100 the full control effect; potency means the concentration at half of the fitted maximal effect.

SMILES	GPT2 inhibitor	HEK cytotox	FLuc inh	3T3 cytotox	NPR1 antag
COc1ccc2c(c1)CN(C)CC2c1ccc(Cl)c(Cl)c1 (stereo unspecified)	-1%	·	·	·	·
C[C@@H]1CCC2[C@@H](C)C(=O)OC3O[C@@]4(C)CCC1[C@]32OO4 (stereo partly specified)	4%	·	·	·	·
O=C(N[C@@H](COc1ccc2[nH]c(=O)[nH]c2c1)c1ccccc1)c1cccn(Cc2ccc(F)c(F)c2)c1=O	-7%	·	·	·	·
CN(Cc1ccccc1)C[C@H]1CN2CC[C@H]1C[C@@H]2CNC(=O)Nc1ccccc1	-6%[88.5 µM]	100µM*	i	100µM*	5%[70.6 µM]
COCC(C(=O)OC1CC2CCC(C1)N2C)c1ccccc1 (stereo unspecified)	i	·	·	·	·
CCc1cnc(N2CCC3(CC2)C(=O)Nc2cc(OC4CCCC4)c(OC)cc23)nc1	-7%[88.5 µM]	79µM*	i	?	-1%[70.6 µM]
COc1cc2c(cc1OCc1ccccc1)N(C(=O)CC(C)C)CC21CCN(C)CC1	3%[88.5 µM]	100µM*	i	50µM*	4%[70.6 µM]
COc1ncc(-c2cc3c(cc2OC)C2(CCN(C(C)=O)CC2)C(=O)N3)cn1	-16%[88.5 µM]	-9%[172 µM]	i	45µM*	3%[70.6 µM]
CN1CCN(C(=O)Cc2c[nH]c3ncc(-c4ccnn4C)cc23)CC1	2%[88.5 µM]	-11%[172 µM]	i	100µM*	3%[70.6 µM]
Cn1nc(C2CCCCC2)cc1[C@H]1CN2CC[C@H]1C[C@@H]2CNC(=O)NCc1ccccc1	-2%	79µM*	i	?	1%
COc1cc2c(cc1Oc1cccc(N(C)C)c1)NC(=O)C21CCN(c2ncc(F)cn2)CC1	-9%	-18%	i	?	-19%
CC[C@H]1CN2CC[C@H]1C[C@@H]2CNS(=O)(=O)c1ccc(OC)cc1	-4%[88.5 µM]	-1%[172 µM]	i	-5%[174 µM]	2%[70.6 µM]
CC12CCC3C(C1)c1c(cc(O)c(C(=O)c4ccccc4)c1OC3(C)C)O2 (stereo unspecified)	-13%[27.3 µM]	·	·	·	·
COc1ccc(-c2cc([C@H]3CN4CC[C@H]3C[C@@H]4CNS(=O)(=O)c3ccc(Cl)cc3)n(C)n2)cc1OC	0%	28µM*	i	?	-5%
CC(=O)N1C[C@@H]2C[C@H](C1)c1ccc(NC(=O)COc3ccccc3)c(=O)n1C2	i	i	i	i	-2%[70.6 µM]
O=C(Nc1ccc2n(c1=O)C[C@H]1C[C@@H]2CN(C(=O)c2ccccc2)C1)NC1CCCCC1	-3%[88.5 µM]	-2%[172 µM]	?	-19%[174 µM]	1%[70.6 µM]
CCc1cnc(N2CCC3(CC2)C(=O)Nc2cc(Oc4ccccc4)c(OC)cc23)nc1	-14%[88.5 µM]	45µM*	i	40µM*	-16%[70.6 µM]
CCOC(=O)[C@H]1CN(C(=O)/C=C/c2ccccc2)[C@]2(C)C(=O)N(CC3CC3)c3ccccc3[C@H]12	-2%[27.3 µM]	28µM*	·	?	·
COc1cc2c(cc1Oc1ccccc1)NC(=O)C21CCN(Cc2cccnc2)CC1	-2%[88.5 µM]	89µM*	i	?	-22%[70.6 µM]
Cc1cccc([C@H]2C[C@@H](O)[C@@H](O)[C@@H]2NCC2CCCC2)c1	-35%[88.5 µM]	50µM*	i	89µM*	-28%[70.6 µM]
CCOC(=O)[C@H]1CN(C(=O)c2ccc3c(c2)OCO3)[C@]2(C)C(=O)N(CC3CC3)c3ccccc3[C@H]12	i	?	·	?	·
CCCN(CCC)[C@@H]1CCc2ccc3[nH]c(C#N)cc3c2C1	4%	·	·	·	·
COc1cc2c(cc1OC1CCCC1)NC(=O)C21CCN(c2cnccn2)CC1	3%[88.5 µM]	89µM*	i	?	-16%[70.6 µM]
COc1cc2c(cc1OC1CCCC1)NC(=O)C21CCN(Cc2nccn2C)CC1	-13%[88.5 µM]	?	i	-14%[138 µM]	6%[70.6 µM]
Cc1nc(-c2cccs2)cc([C@H]2CN3CC[C@H]2C[C@@H]3COC(=O)Nc2ccc(C(C)C)cc2)n1	-11%	5.6µM*	?	8.9µM*	?
SMILES	GPT2 inhibitor	HEK cytotox	FLuc inh	3T3 cytotox	NPR1 antag
O=C(c1ccccc1)N1C[C@@H]2C[C@H](C1)c1ccc(-c3ccc(Cl)cc3)c(=O)n1C2	i	?	i	63µM*	-15%[70.6 µM]
COc1cc2c(cc1OC1CCCC1)NC(=O)C21CCN(c2ncc(F)cn2)CC1	-12%[88.5 µM]	89µM*	i	89µM*	-5%[70.6 µM]
C/C=C1/CN2CC[C@]34C(=Nc5ccc(OC)cc53)C2C[C@@H]1C4(CO)C(=O)OC (stereo partly specified)	i	·	·	·	·
O=C(Cc1ccc(F)cc1Cl)N1C[C@H]2CC[C@@H]1CN(Cc1cccnc1)C2	-2%[11.5 µM]	35µM*	i	-29%	?
CN1CCN(C(=O)Cc2c[nH]c3ncc(-c4ccc(CO)cc4)cc23)CC1	-11%[88.5 µM]	?	i	25µM*	0%[70.6 µM]
O=C1Nc2ccccc2C12CCN(CC1CC1)CC2	-9%[88.5 µM]	-6%[230 µM]	·	1%[174 µM]	·
COc1ccccc1CC(=O)N1CC2(CCN(C)CC2)c2cc(OC)c(OCc3ccccc3)cc21	i	?	i	32µM*	5%
O=C(c1ccco1)N1[C@H]2CC[C@@H]1c1cnc(-c3ccc(F)cc3)nc1C2	i	45µM*	i	-26%	?
COc1cc(O)c2c(c1)/C=C/C[C@@H](O)[C@@H](O)C(=O)CCC[C@H](C)OC2=O	3%[27.3 µM]	·	·	·	·
COc1cc2c(cc1OCc1ccccc1)N(C(=O)[C@@H]1CCCO1)CC21CCN(C)CC1	-1%[88.5 µM]	-17%[172 µM]	i	?	5%[70.6 µM]
COc1ccc(S(=O)(=O)NC[C@H]2C[C@@H]3CCN2C[C@@H]3CN2CCOCC2)cc1	-1%[88.5 µM]	0%[172 µM]	i	-1%[174 µM]	-2%[70.6 µM]
C[C@@H]1C[C@@H](O)[C@]2(O)O[C@@H]3C[C@@]4(C=O)C(CC[C@@H]5C4CC[C@]4(C)[C@@](O)(C6=CC(=O)OC6)CC[C@]54O)C[C@H]3OC2O1 (stereo partly specified)	i	·	·	·	·
Cn1nc(C2CCCCC2)cc1[C@H]1CN2CC[C@H]1C[C@@H]2CNC(=O)Nc1ccccc1	-7%[88.5 µM]	32µM*	i	28µM*	3%[70.6 µM]
COC1CC(OC2CCC3(C=O)C(CCC4C3CCC3(C)C(C5=CC(=O)OC5)CCC43O)C2)OC(C)C1OC1OC(CO)C(O)C(O)C1O (stereo unspecified)	3%[17.1 µM]	·	·	·	·
O=C1NC2(CCN(Cc3cccnc3)C2)COc2ccccc21 (stereo unspecified)	i	79µM*	i	35µM*	6%[70.6 µM]
COc1cc2c(cc1OCc1ccncc1)NC(=O)C21CCN(Cc2ccccc2O)CC1	i	45µM*	i	?	-23%
COc1cc2c(cc1OCC1CCCC1)N([S+](=O)([O-])c1cccc(C(F)(F)F)c1)CC21CCN(CC(=O)O)CC1	i	45µM*	i	40µM*	2%
C=C[C@H]1CN2CC[C@H]1C[C@@H]2CNS(=O)(=O)c1ccc2ccccc2c1	1%[88.5 µM]	112µM*	i	?	1%[70.6 µM]
